# In PMC7819943, “Rice protein-binding microarrays: a tool to detect cis-acting elements near promoter regions in rice”:
# In all, about 35,000 sequences were measured (“fluorescence intensity (a.u.)”: median about 10,000, highest 2% from about 52,000 on). This is one part of a sample in which the highest values are shown more often than they occur.
# Molecular target: T1, OsWOX13 (Oryza sativa, UniProt Q5QMM3 1-267)
# T1 sequence: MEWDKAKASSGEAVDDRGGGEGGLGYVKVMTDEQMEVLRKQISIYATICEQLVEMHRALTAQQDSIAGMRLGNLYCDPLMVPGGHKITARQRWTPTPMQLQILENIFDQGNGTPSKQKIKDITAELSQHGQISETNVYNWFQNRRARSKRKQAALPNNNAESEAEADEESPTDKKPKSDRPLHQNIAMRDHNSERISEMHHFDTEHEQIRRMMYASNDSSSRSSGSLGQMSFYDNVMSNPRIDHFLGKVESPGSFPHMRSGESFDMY
# Assay: protein-binding microarray (RPBM); PBS, 2% BSA, 51.3 ng/ul salmon testes DNA, 50 uM zinc acetate, 200 nM TF, 25 C, 1 h; high values mean tight binding
# Conditions: protein: recombinant; tags: N-terminal polyhistidine and DsRed monomer fusion (pET32a); label: CyDye5-dUTP incorporated in the synthesized complementary strand; 3' TTTTT single-stranded linker to array surface; dsDNA, one strand shown
# Method in brief: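 Transcription factors, each fused N-terminally to a polyhistidine tag and DsRed, were expressed in E. coli BL21-CodonPlus and purified on Ni–NTA. A custom Agilent array was made double-stranded by primer extension with Cy5-dUTP and blocked with 2% BSA. It was incubated with 200 nM protein in PBS, 2% BSA, salmon testes DNA and 50 µM zinc acetate at 25 °C for 1 h, then washed. The binding signal is per-feature fluorescence intensity (arbitrary units) read on an Axon 4000B scanner.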
row,Sequence,binding signal
1,TTAAATTTATACCCCACTTATATCTCACTTACACATCACTCGGAGTCACCTAGTGCAG,7930 fluorescence intensity (a.u.)
2,AATGGAGATTGGATCTGATTGGTTGTTGTTGCTTGAGGATCGGAGTCACCTAGTGCAG,62600 fluorescence intensity (a.u.)
3,TTTCTAATTTCTTTCAGCATCGTATTAATGTCGATATTAACGGAGTCACCTAGTGCAG,3250 fluorescence intensity (a.u.)
4,TTTTGATTGCACCTTGCTTCTCGTATACACCCTCACCTATCGGAGTCACCTAGTGCAG,22200 fluorescence intensity (a.u.)
5,GTTGCAGATTGAGAGCCAAAGACATTATCTTGATTCTATCCGGAGTCACCTAGTGCAG,13100 fluorescence intensity (a.u.)
6,TGTTTGCGATTGATTTGTACTACACAGTGGGTGCTTCTCCCGGAGTCACCTAGTGCAG,35300 fluorescence intensity (a.u.)
7,ATATTGATTGATTGGTTATTCGCAAGAAACATGACTGTTCCGGAGTCACCTAGTGCAG,63800 fluorescence intensity (a.u.)
8,AGATGCTGATTGGTTGCGAACTATCTGTTCAATTTGCATCCGGAGTCACCTAGTGCAG,46300 fluorescence intensity (a.u.)
9,AAGCAAATCTCTAGATAGATAGATAGATGGATGGATGGATCGGAGTCACCTAGTGCAG,10800 fluorescence intensity (a.u.)
10,ATAACAGTGATTGATCTGTTAAATATCCGATACGGGTAGGCGGAGTCACCTAGTGCAG,65200 fluorescence intensity (a.u.)
11,TCTGGGTGATTTGTTGCAAAAGAATATTTTAATTCACTGCCGGAGTCACCTAGTGCAG,14000 fluorescence intensity (a.u.)
12,ATAAATAAACTTATTTTGAGATAATGGTGTAATAGTGTAGCGGAGTCACCTAGTGCAG,5300 fluorescence intensity (a.u.)
13,CCGTGATTAGCGACATTGCTGTGTGCAACGTTTGTTCCTTCGGAGTCACCTAGTGCAG,37600 fluorescence intensity (a.u.)
14,TCGTGATGACAGTTTACTCTTTAAATGAGAGTAATTAACTCGGAGTCACCTAGTGCAG,17400 fluorescence intensity (a.u.)
15,GATGATGTGACTGAAAAGTTGTATGTGTATGACATATTGACGGAGTCACCTAGTGCAG,11500 fluorescence intensity (a.u.)
16,ATACTGCTGTAACATTTGATTGGATTGAAAGGATATCGCTCGGAGTCACCTAGTGCAG,20500 fluorescence intensity (a.u.)
17,TAGATGAAATGGGTTGGGTTGATTTGGGTTGAAATATGATCGGAGTCACCTAGTGCAG,6400 fluorescence intensity (a.u.)
18,GGATTAATAGATAGTCTGACTTTTCTGATAACTATTTAAGCGGAGTCACCTAGTGCAG,28400 fluorescence intensity (a.u.)
19,AAAATTATGGATTGGATGATTAATCACTGATAGGTAGTACCGGAGTCACCTAGTGCAG,56900 fluorescence intensity (a.u.)
20,ATATAAATTTGGAACAAATTCAACATCATGTTATCCTAGGCGGAGTCACCTAGTGCAG,4060 fluorescence intensity (a.u.)
21,GATCAAATTAATAGGTAACCCGCTGGTCAAACCTATGGGTCGGAGTCACCTAGTGCAG,18000 fluorescence intensity (a.u.)
22,GAAATAATTGATTGAATCCTATTCTATCCTCTAAAATTCCCGGAGTCACCTAGTGCAG,30900 fluorescence intensity (a.u.)

row,Sequence,binding signal
1,GATCTAATTTGAAATGTGATAAATTGTTTTCAATAAATGGCGGAGTCACCTAGTGCAG,27700 fluorescence intensity (a.u.)
2,ACCGTGATTACGGTAATTGGAAATATAAAAGAGATGGGAGCGGAGTCACCTAGTGCAG,56800 fluorescence intensity (a.u.)
3,ACCCTTTCAATCATCCTCCTCCAGCAGAGCAAGCAGCCAACGGAGTCACCTAGTGCAG,11000 fluorescence intensity (a.u.)
4,GATGATTGATGGGAATATAGAGATCCCATGTTTTCCAGCTCGGAGTCACCTAGTGCAG,61000 fluorescence intensity (a.u.)
5,ACATTTACTTAATTGTAAATATATATTTTGGTAATATATGCGGAGTCACCTAGTGCAG,9650 fluorescence intensity (a.u.)
6,GAGCTCAGCTTGCAGGGAGCTTGGGTGTGTGATCATACACCGGAGTCACCTAGTGCAG,63900 fluorescence intensity (a.u.)
7,CCAAAATATATTAATTAGCTCAGGTATGTACCCGCCCAATCGGAGTCACCTAGTGCAG,10700 fluorescence intensity (a.u.)
8,TACATGATGGGAAAATAGACTTTTGCAGCAGAGATTGAATCGGAGTCACCTAGTGCAG,10200 fluorescence intensity (a.u.)
9,GTAATTTATATTGAAATGCAATTACTTCCTCCGTTTCACCCGGAGTCACCTAGTGCAG,21800 fluorescence intensity (a.u.)
10,CAATGCTTGCTTGATTGGGAGCGCGTCGTCGAGGGCGTCGCGGAGTCACCTAGTGCAG,14400 fluorescence intensity (a.u.)
11,ATCATAATTTGAAATTCAAATTCATACTGTTCAAACAAAGCGGAGTCACCTAGTGCAG,17600 fluorescence intensity (a.u.)
12,GCATAACTAATTGTTGTTGCACATATTTTCTTTATAAAGCCGGAGTCACCTAGTGCAG,15500 fluorescence intensity (a.u.)
13,GCATTTGCTAATGATGGATTAATTAGGCTTAATAGATTCGCGGAGTCACCTAGTGCAG,11800 fluorescence intensity (a.u.)
14,GCACAATCATGCTACTAATTACCCTTTTCAACCTATAAATCGGAGTCACCTAGTGCAG,11200 fluorescence intensity (a.u.)
15,TAGTGTAATTTAACACTTAATTAGCCACATTTGTTACACACGGAGTCACCTAGTGCAG,61900 fluorescence intensity (a.u.)
16,TTACGATGATATATAATTGGACGGAAGCAGCGATCATGCTCGGAGTCACCTAGTGCAG,14100 fluorescence intensity (a.u.)
17,CATATCCCATTTGCCAATCACACCCTGAGAGTATGTATATCGGAGTCACCTAGTGCAG,6560 fluorescence intensity (a.u.)
18,ATTGTATCTAATTATTGGCAACATGGAAATTAATCTCTTGCGGAGTCACCTAGTGCAG,9160 fluorescence intensity (a.u.)
19,TATCATCAATCCGCTAATTAACTGACAACGCATATTGGAGCGGAGTCACCTAGTGCAG,29400 fluorescence intensity (a.u.)
20,AAAGTAGTTAATTACTGCTAATTACATGGATTAGTTGGGTCGGAGTCACCTAGTGCAG,33500 fluorescence intensity (a.u.)
21,CCACCTGTGATTGAAAACAATTACTTTTGAACATGCGCAGCGGAGTCACCTAGTGCAG,55200 fluorescence intensity (a.u.)
